Screens: PubChem BioAssay, National Center for Advancing Translational Sciences (NCATS)
TbPYK inhibitor – blocks Trypanosoma brucei pyruvate kinase; Potency, µM (titrated, usually from 76.8 µM), without a hit: at the highest dose activity, negative = inhibition, actives largely listed as inhibitors; Q57TT1; AID 624173; actives 0.12% (n = 410,000); TbPYK enzyme, Kinase-Glo Plus ATP luminescence, 45 min; also: potency is read from the fitted curve at half-maximal effect; % is scaled to controls: 0 for no effect and ±100 for the full control effect; nearly all actives have a fitted effect of over 50% in size
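T. brucei PYK with substrate was exposed to pin-transferred compounds across a concentration series, then started with 130 uM ADP (final). After 45 min at room temperature, Kinase-Glo Plus luminescence was read, normalized and curve-fitted.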
Shiga inhibitor – Shiga toxin inhibition | Vero cells, Shiga toxin protein synthesis inhibition reporter | inhibition, % at 38.7 µM | actives 9.2% (n = 290,000); in the data active = inhibition mostly above about 28%, no sharp cut-off; inactive = mostly below about 43%; also: 0% is about no effect
Giardia FBPA inh – inhibitors of Giardia lamblia fructose-1,6-bisphosphate aldolase | A8B2U2 | purified Giardia FBPA | Potency, µM (highest dose often 59.6 µM), without a hit: top-dose activity, negative = inhibition, most hits filed as inhibitors | actives 0.71% (n = 290,000) | AID 2451; also: potency is read from the fitted curve at half-maximal effect; % is scaled to controls: 0 for no effect and ±100 for the full control effect; nearly all actives have a fitted effect of over 55% in size
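Giardia FBPA (40 nM reagent) was preincubated 10 min at RT with compound (up to 57.5 uM final), then substrate plus GAPDH/TPI/NAD/arsenate coupling system with diaphorase/resazurin was added; resorufin fluorescence (525/598 nm) was read after 20 min.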
RE007 growth inh – less growth of the S. pombe RE007 Vpr strain; S. pombe RE007 Vpr strain, BacTiter-Glo ATP luminescence, 24 h; Potency, µM (highest dose often 92.2 µM), without a hit: at the top dose activity change, negative = less growth, actives largely listed as inhibitors; actives 0.21% (n = 360,000); AID 651644; active = well fitted falling curve with a large enough effect; inconclusive = small, poorly fitted or top-dose-only effect; inactive = no such curve, though single readings can be large or run the other way; also: potency is read from the fitted curve at half-maximal effect; % is scaled to controls: 0 for no effect and ±100 for the full control effect; nearly all actives have a fitted effect of over 50% in size
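Fission yeast RE007 carrying one integrated HIV-1 vpr copy, seeded at OD 0.01 in PMG+AL medium with 23 nL pinned compound. Grown 24 h at 30 degrees; viability read by BacTiter-Glo luminescence after 5 min.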
LmPK inh – blocks Leishmania mexicana pyruvate kinase activity | Q27686 | purified LmPK, Kinase-Glo ATP luminescence, 1 h | Potency, µM (series often up to 57.5 µM), without a hit: top-dose activity change, negative = inhibition, actives largely listed as inhibitors | actives 0.37% (n = 290,000); also: potency is read from the fitted curve at half-maximal effect; % is scaled to controls: 0 for no effect and ±100 for the full control effect
Target sequence (Q27686 whole entry, looked up): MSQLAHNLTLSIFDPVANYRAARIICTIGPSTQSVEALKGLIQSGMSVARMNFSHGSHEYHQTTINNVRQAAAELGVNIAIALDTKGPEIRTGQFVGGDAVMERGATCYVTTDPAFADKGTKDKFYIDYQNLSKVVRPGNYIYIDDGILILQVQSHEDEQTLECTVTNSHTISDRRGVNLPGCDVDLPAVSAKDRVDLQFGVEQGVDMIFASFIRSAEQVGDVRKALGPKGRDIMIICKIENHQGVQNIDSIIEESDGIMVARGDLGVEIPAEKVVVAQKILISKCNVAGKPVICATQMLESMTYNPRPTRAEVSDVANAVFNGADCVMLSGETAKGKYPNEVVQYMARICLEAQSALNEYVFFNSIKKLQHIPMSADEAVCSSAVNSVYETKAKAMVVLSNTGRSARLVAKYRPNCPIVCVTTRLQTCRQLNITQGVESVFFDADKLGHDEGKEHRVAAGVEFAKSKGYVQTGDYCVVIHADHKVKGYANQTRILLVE
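In 50 mM imidazole pH 7.2 with 7 mM MgCl2, LmPK (0.1 nM) turned over PEP (0.5 mM) and ADP (0.1 mM) for 1 h at room temperature. Luciferase read-out of ATP.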
CHX counter – counter-screen hit for Shiga toxin inhibitors, cycloheximide. AID 2314. max response, %. cell reporter, cycloheximide protein synthesis inhibition counterscreen. actives 12% (n = 300,000); in the data active = max response mostly above about 13%, no sharp cut-off; inactive = mostly below about 14%; also: read at 38.3 µM for the half of the compounds with a filed dose; 0% is about no effect
* marks the source's active call; other numbers are inactive results; ? = inconclusive; nt = not tested or not shown; + = active, no number; [ ] = remark or other dose. The entries come from a sample that favours hits as a whole. Unless noted, calls follow the shape of the dose curve; as a rule, active = well fitted curve in the direction sought with a large enough effect; inconclusive = small, poorly fitted or top-dose-only effect, or another doubt; inactive = no such curve, though single readings can be large; an effect the other way counts as inactive or inconclusive.

SMILES	TbPYK inhibitor	Shiga inhibitor	Giardia FBPA inh	RE007 growth inh	LmPK inh	CHX counter
Cc1ccc(S(=O)(=O)Nc2ccc(S(=O)(=O)Nc3cc(C)nc(C)n3)cc2)cc1	-2.8%	36.4	-4.0%	6.1%	-6.9%	6.9
COc1cccc(/C=N/NC(=O)c2cccc(N3CCCC3=O)c2)c1	-3.3%	106.7*	-0.1%	8.4%	-9.3%	32.5*
Cc1cccc(C(=O)NCCc2ccccc2)c1	-4.6%	88.4*	-4.7%	1.4%	0.6%	61.1*
Cc1nn(CC(=O)Nc2ccc(C(C)C)cc2)c(=O)c2c(C)n(-c3ccc(Cl)cc3)nc12	-6.2%	nt	nt	nt	nt	nt
CCc1nnc(NC(=O)C2Cc3ccccc3CN2S(=O)(=O)c2cccs2)s1 (centres undefined)	-18.8%	48.8*	-8.0%	-2.9%	8.3%	43.3*
COc1cccc(CNCCSc2nnnn2C)c1OCc1ccccc1F	-0.4%	nt	nt	nt	nt	nt
O=C(NCCn1cccn1)C1CCC(=O)N(CCc2ccc(Cl)cc2)C1 (centres undefined)	0.2%	-3.6	nt	-9.1%	-3.7%	-1.3
COCCNC(=O)c1nn(-c2ccc(C)cc2)c(=O)n(C)c1=O	-2.4%	nt	nt	nt	nt	nt
COc1ccc(CNc2nc3ccccc3n2C(C)C)c(O)c1	-1.9%	nt	-5.1%	-10.4%	14.3%	1.3
COc1ccc(CNCc2ccc(C(F)(F)F)cc2)cc1OC	-10.7%	-4.7	-15.4%	-19.9%	0.3%	-2.9
C/C(=N\NC(=O)c1cccs1)c1ccc2ccccc2c1	-5.9%	41.3*	-2.7%	3.9%	7.3%	36.9*
Cc1ccc(NC(=O)CNC(C)c2ccccc2)cc1 (centres undefined)	-5.2%	49.8*	-19.2%	-0.4%	-1.8%	29.2*
N#C/C(=C\c1ccc(OC(=O)c2ccc(Br)s2)cc1)c1nc2ccccc2[nH]1	-11.9%	38.5*	-0.3%	-15.5%	1.2%	22.0*
Oc1ccc(-c2nccc(-c3ccc(F)cc3)n2)cc1	-6.0%	88.0*	0.4%	0.6%	-3.4%	80.7*
Cc1nc2c(ccc3c2ccc2nc(C)sc23)s1	2.5%	70.7*	-3.0%	1.4%	-2.8%	23.3
Cc1ccnc(NC(=O)c2c(O)c3ccccc3n(C)c2=O)c1	nt	71.2*	1.5%	nt	3.4%	50.6*
O=C(c1ncc[nH]1)c1cccs1	-4.8%	23.7	-7.2%	8.3%	8.0%	28.8*
Cc1ccc(C(=O)Nc2cccc(NC(=O)CN3CCCCC3)c2)cc1	-1.7%	nt	0.8%	-17.4%	-22.5%	13.9*
O=C(Nc1nc(-c2nc3ccccc3s2)cs1)c1ccco1	1.3%	65.7*	2.5%	-10.8%	4.4%	30.5*
O=C(/C=C/c1ccc2c(c1)OCO2)c1ccc[nH]1	7.1%	+	0.0%	-5.6%	?	78.7*
COc1ccc(CCNC(=O)C/C(C)=N/NC(=O)c2cnccn2)cc1	-3.3%	41.4*	9.8%	2.6%	-2.9%	35.7*
O=C(Nc1cccc2c1CCCC2)c1cccc(F)c1	0.4%	-5.0	3.1%	6.7%	-0.6%	-3.0
COc1ccc(Cn2c(=O)[nH]c3cc(C(=O)N4CCN(c5cc(Cl)ccc5C)CC4)ccc3c2=O)cc1	5.4%	nt	nt	nt	nt	nt
O=C(C[n+]1cn(C(F)F)c2ccccc21)c1ccc(Br)cc1	-1.9%	62.4*	4.0%	-6.2%	1.9%	28.4*
Cc1ccc(Cl)cc1NC(=O)c1cc2ccccc2cc1O	0.2%	19.2	-19.5%	3.8%	1.5%	8.7
SMILES	TbPYK inhibitor	Shiga inhibitor	Giardia FBPA inh	RE007 growth inh	LmPK inh	CHX counter
COc1ccc(NC(=O)/C=C/c2ccccc2)c([N+](=O)[O-])c1	-5.4%	126.1*	11.2%	24.0%	1.3%	65.2*
CSc1nc2c(cc1C#N)C(=O)CC(C)(C)C2	1.6%	20.9	4.6%	?	2.0%	9.8
Cc1oc(-c2ccc(Cl)cc2)cc1C(=O)O	-4.8%	45.6	9.4%	-3.7%	-5.7%	42.8*
CC(=O)c1ccc2c(c1)OCCOCCOCCOCCOCCO2	-9.2%	48.5	1.0%	3.5%	-1.8%	-1.7
Cc1ccc(OCCCCn2ccnc2)c(Cl)c1	-0.2%	39.8*	-12.6%	-3.6%	5.4%	27.1*
Cc1nnsc1C(=O)Oc1ccccc1Cl	-5.3%	nt	nt	nt	nt	nt
Cc1cnc(NC(=O)COc2ccc3c(c2)CCC3)s1	-7.3%	61.1*	nt	-10.5%	-1.9%	59.7*
COc1ccc(N/C=C\C(=O)c2ccc3c(c2)OCO3)cc1OC	-3.5%	24.5*	1.3%	?	-2.1%	66.5*
CC1=C(c2ccc(C)cc2)S(=O)(=O)N(Cc2ccc(C(=O)Nc3ccc(F)cc3C)cc2)C1=O	3.9%	nt	nt	nt	nt	nt
CC1CCCC(C)N1C(=O)CSc1ccc(-c2ccc3c(c2)OCCO3)nn1 (centres undefined)	3.8%	40.3	-16.7%	-3.6%	-0.1%	10.5
CCN(CC)c1ccc2nc3ccc(N)cc3[n+](-c3ccccc3)c2c1	?	nt	nt	22.4µM*	nt	nt
O=C(O)c1cc(-c2ccc3c(c2)OCO3)nc2ccc(Cl)cc12	-3.9%	29.7	nt	12.3%	-8.4%	8.3
Cc1ccc2nc(C)cc(Nc3ccc4c(c3)OCCO4)c2c1	-0.9%	37.5*	-8.8%	5.0%	7.0%	60.2*
COc1ccc(C(=O)CCC(C)(C)[N+](=O)[O-])cc1	4.2%	31.0	3.6%	-5.2%	-1.5%	32.3*
CCc1nnc(NC(=O)c2sc3nc4c(cc3c2N)CCCCCC4)s1	-4.2%	58.7	10.4%	-7.7%	4.5%	12.7*
NS(=O)(=O)c1ccc2nc(NC(=O)Nc3ccc(F)cc3)sc2c1	-2.0%	53.9*	-10.3%	-13.6%	-3.8%	46.3*
O=C(c1ccc(=O)[nH]n1)N1CCc2ccccc2C1	-2.3%	19.9	-0.4%	10.5%	3.1%	5.7
Cc1ccc(C)c(N2CCN(S(=O)(=O)c3ccc(F)c(C(=O)Nc4ccc(Cl)cc4Cl)c3)CC2)c1	-3.9%	nt	nt	nt	nt	nt
Cc1ccc(S(C)(=O)=NS(=O)(=O)c2cccc3nsnc23)cc1 (centres undefined)	2.0%	10.9	3.7%	-7.3%	2.9%	0.9
O=C(CCNS(=O)(=O)c1cccc2nsnc12)Nc1ccc(F)cc1	4.1%	nt	nt	nt	nt	nt
COc1cc(/C=N\NC(=O)c2cccc(Cl)c2)ccc1Oc1ccc([N+](=O)[O-])cn1	0.3%	53.5*	-5.9%	5.4%	-2.1%	17.3*
COc1ccc(NC(=S)N/N=C/c2ccc(F)cc2)cc1OC	3.4%	46.0*	-15.3%	1.4%	-5.2%	29.9*
Cc1ccc2[nH]c(=O)c3cc(C(=O)NCCCN4CCC(C)CC4)sc3c2c1	-1.8%	nt	nt	nt	nt	nt
